Test results published in PubChem BioAssay (EPA / NIEHS).
Several values for one entry are separate records, joined by “and”; a condition that tells them apart may be missing. Identical values can stand only once. Results filed as inconclusive are left out. Activity calls are given as the source filed them. Rule for the calls: active = hit-call score of the fitted dose curve at least 0.9, where 1 is the maximum; inconclusive = response in the unintended direction; inactive = score below 0.9.

What was measured:
[1] = TOX21_p53_BLA_p2_viability: Viability Assessment in the Tox21 HCT-116 p53 Agonism Beta-lactamase Assay, Phase 2 (AID 2283591);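 note: compound exposure lasted 16 h at 37 °C; actives lower the ATP signal meaning cytotoxicity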
How it was run: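 Cytotoxicity readout: CellTiter-Glo ATP luminescence, 30 min at room temperature, after the beta-lactamase read. Cells were HCT116 exposed 16 h at 37C to compounds pin-transferred at 217-fold dilution from DMSO stocks.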

[2] = biological target: Cellular tumor antigen p53 (Homo sapiens) (UniProt P04637); assay: TOX21_p53_BLA_p2_ratio: Tox21 HCT-116 p53 Agonism Beta-lactamase Assay, Ratio, Phase 2 (AID 2283592)
Chain of Cellular tumor antigen p53 (Homo sapiens) (P04637 whole entry, looked up): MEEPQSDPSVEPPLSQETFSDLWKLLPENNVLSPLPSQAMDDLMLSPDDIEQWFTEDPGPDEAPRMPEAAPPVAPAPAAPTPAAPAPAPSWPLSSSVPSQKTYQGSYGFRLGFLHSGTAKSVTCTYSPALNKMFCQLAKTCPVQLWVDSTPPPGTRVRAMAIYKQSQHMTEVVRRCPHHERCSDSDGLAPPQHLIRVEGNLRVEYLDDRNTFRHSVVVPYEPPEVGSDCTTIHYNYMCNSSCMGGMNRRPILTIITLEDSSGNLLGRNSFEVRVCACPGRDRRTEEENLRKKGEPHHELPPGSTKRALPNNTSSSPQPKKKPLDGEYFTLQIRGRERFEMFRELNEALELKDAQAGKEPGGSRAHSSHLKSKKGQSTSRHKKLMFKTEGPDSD
How it was run: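 Cleaved-to-uncleaved substrate ratio (460 vs 530 nm) measured in HCT116 cells with an inducible beta-lactamase reporter linked to p53 activity. Compounds incubated 16 h at 37C before 2 h room-temperature CCF4-AM loading.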

[3] = TOX21_p53_BLA_p3_viability: Viability Assessment in the Tox21 HCT-116 p53 Agonism Beta-lactamase Assay, Phase 3 (AID 2283593);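 note: cells exposed to compound for 16 h before reading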
How it was run: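 Cellular ATP was quantified by CellTiter-Glo luminescence, read after 30 min at room temperature. Beforehand, HCT116 cells (4000/well) received compound 5 h post-seeding, 217-fold diluted from DMSO, then incubated 16 h at 37C.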

[4] = biological target: Cellular tumor antigen p53 (Homo sapiens) (UniProt P04637); assay: TOX21_p53_BLA_p3_ratio: Tox21 HCT-116 p53 Agonism Beta-lactamase Assay, Ratio, Phase 3 (AID 2283596)
How it was run: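 Cells were seeded at 4000/well, rested 5 h at 37C, then dosed with DMSO compound solutions (217-fold dilution) for 16 h. CCF4-AM substrate was loaded for 2 h at room temperature, and the 460/530 nm emission ratio was fitted for gain of signal versus DMSO.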

[5] = TOX21_p53_BLA_p4_viability: Viability Assessment in the Tox21 HCT-116 p53 Agonism Beta-lactamase Assay, Phase 4 (AID 2283597);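 note: hits lower the luminescence signal meaning cytotoxicity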
How it was run: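 Viability is taken as cellular ATP: after 16 h compound exposure of HCT116 cells and a 2 h room-temperature CCF4-AM substrate step, CellTiter-Glo reagent is added and luminescence is measured 30 min later.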

[6] = biological target: Cellular tumor antigen p53 (Homo sapiens) (UniProt P04637); assay: TOX21_p53_BLA_p5_ratio: Tox21 HCT-116 p53 Agonism Beta-lactamase Assay, Ratio, Phase 5 (AID 2283599)
How it was run: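 Beta-lactamase reporter ratio (blue 460 nm over green 530 nm, 405 nm excitation) after 2 h CCF4-AM loading, in HCT-116 cells exposed 16 h at 37 C to compounds pinned at 217-fold dilution. Increases relative to DMSO baseline scored.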

[7] = TOX21_p53_BLA_p5_viability: Viability Assessment in the Tox21 HCT-116 p53 Agonism Beta-lactamase Assay, Phase 5 (AID 2283600)
How it was run: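 Viability is taken from cellular ATP content, measured by luciferase luminescence in the same wells after the beta-lactamase ratio read. Cells are seeded at 4000 per well and exposed to DMSO-dissolved compounds, diluted 217-fold, for 16 h.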

[8] = biological target: Cellular tumor antigen p53 (Homo sapiens) (UniProt P04637); assay: TOX21_p53_BLA_p4_ratio: Tox21 HCT-116 p53 Agonism Beta-lactamase Assay, Ratio, Phase 4 (AID 2283601)
How it was run: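 Signal is the blue/green (460nm/530nm) ratio of cleaved versus uncleaved CCF4-AM substrate, read after 2 h substrate loading. Cells were HCT116 carrying the p53-responsive beta-lactamase reporter, dosed 16 h at 37C, 5% CO2; CellTiter-Glo measured in parallel.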

Compound	outcome [1]	outcome [2]	outcome [3]	outcome [4]	outcome [5]	outcome [6]	outcome [7]	outcome [8]	AC50 [2]	AC50 [4]	AC50 [6]	AC50 [8]	AC50 [1]	AC50 [3]	AC50 [5]	AC50 [7]
CN(C)[C@@H]1C(=O)C(C(=O)NCN2CCCC2)=C(O)[C@@]2(O)C(=O)C3=C(O)c4c(O)cccc4[C@@](C)(O)C3C[C@@H]12 (stereo partly specified)	inactive	inactive	inactive	inactive	inactive	inactive	inactive	inactive								
C=CCNC1=C2C[C@@H](C)C[C@H](OC)[C@H](O)[C@@H](C)/C=C(\C)[C@H](OC(N)=O)[C@@H](OC)/C=C\C=C(/C)C(=O)NC(=CC1=O)C2=O	inactive		inactive		inactive		inactive		0.189 µM (active)	0.19 µM (active)	0.183 µM (active)	0.147 µM (active)				
COc1cc(NS(C)(=O)=O)ccc1Nc1c2ccccc2nc2ccccc12									7.65 µM (active)	8.11 µM (active)	22.1 µM (active)	1.36 µM (active)	12.8 µM (active)	15.1 µM (active)	25.6 µM (active)	33.6 µM (active)
CCCCCCCCCCCCCC[n+]1ccc(C)cc1	inactive		inactive		inactive	inactive	inactive	inactive	20.1 µM (active)	27.5 µM (active)						
CCC(C)n1ncn(-c2ccc(N3CCN(c4ccc(OC[C@H]5CO[C@](Cn6cncn6)(c6ccc(Cl)cc6Cl)O5)cc4)CC3)cc2)c1=O (stereo partly specified)	inactive	inactive	inactive	inactive	inactive	inactive	inactive	inactive								
Nc1ccc(S(=O)(=O)Nc2ccc(Cl)nn2)cc1	inactive	inactive	inactive	inactive	inactive	inactive	inactive	inactive								
Cc1nnc(NS(=O)(=O)c2ccc(N)cc2)s1	inactive	inactive	inactive	inactive	inactive	inactive	inactive	inactive								
CCC(C)[C@H]1O[C@]2(C=C[C@@H]1C)C[C@@H]1C[C@@H](C/C=C(\C)[C@@H](O[C@H]3C[C@H](OC)[C@@H](O[C@H]4C[C@H](OC)[C@H](NC(C)=O)[C@H](C)O4)[C@H](C)O3)[C@@H](C)/C=C/C=C3\CO[C@@H]4[C@H](O)C(C)=C[C@@H](C(=O)O1)[C@]34O)O2 (stereo partly specified)									15 µM (active)	34.5 µM (active)	22.3 µM (active)	12 µM (active)	13 µM (active)	23 µM (active)	9.38 µM (active)	15.8 µM (active)
CC1=C(/C=C/C(C)=C/C=C/C(C)=C/C=O)C(C)(C)CCC1		inactive								66.6 µM (active)	49.1 µM (active)	85.6 µM (active)	28.7 µM (active)	36.6 µM (active)	67 µM (active)	34.9 µM (active)
O=C(NOC[C@H](O)CO)c1ccc(F)c(F)c1Nc1ccc(I)cc1F	inactive	inactive	inactive	inactive	inactive	inactive	inactive	inactive								
c1ccc(C(O[C@H]2CCCN(CCc3ccc4c(c3)OCO4)C2)c2ccccc2)cc1	inactive	inactive	inactive	inactive	inactive	inactive	inactive	inactive								
NC(=O)C(c1ccccc1)(c1ccccc1)[C@@H]1CCN(CCc2ccc3c(c2)CCO3)C1	inactive	inactive	inactive	inactive	inactive	inactive	inactive	inactive								
CC[C@@H]([C@H](C)O)n1ncn(-c2ccc(N3CCN(c4ccc(OC[C@@H]5CO[C@@](Cn6cncn6)(c6ccc(F)cc6F)C5)cc4)CC3)cc2)c1=O	inactive	inactive	inactive	inactive		inactive	inactive	inactive							18.1 µM (active)	
CC12CCC(C[N+](C)(CCC[N+](C)(C)C)C1)C2(C)C (stereo unspecified)	inactive	inactive	inactive	inactive	inactive	inactive	inactive	inactive								
COCC(=O)O[C@]1(CCN(C)CCCc2nc3ccccc3[nH]2)CCc2cc(F)ccc2[C@@H]1C(C)C									22.4 µM (active)	19.6 µM (active)	25.4 µM (active)	21.6 µM (active)	13.1 µM (active)	10.9 µM (active)	9.78 µM (active)	15.8 µM (active)
O=C(Nc1ccc(Oc2ccc(Cl)cc2)c(Cl)c1)c1cc(I)cc(I)c1O							inactive		4.05 µM (active)	3.93 µM (active)	10.2 µM (active)	8.12 µM (active)	4.23 µM (active)	2.64 µM (active)	2.3 µM (active)	
O=C(/C=C/c1ccc([N+](=O)[O-])cc1)c1ccccc1	inactive	inactive	inactive	inactive	inactive	inactive	inactive	inactive								
CC(C)c1nc(N(C)S(C)(=O)=O)nc(-c2ccc(F)cc2)c1/C=C/C(O)CC(O)CC(=O)O (stereo unspecified)	inactive	inactive	inactive	inactive	inactive	inactive	inactive	inactive								
O=C1c2ccccc2C(=O)C1c1ccc2ccccc2n1	inactive	inactive	inactive	inactive	inactive	inactive	inactive	inactive								
N[C@H](C(=O)O)[C@@H]1CC(Cl)=NO1									5.51 µM (active)	5.91 µM (active)	5.35 µM (active)	5.46 µM (active)	15.8 µM (active)	9.5 µM (active)	13.7 µM (active)	11.4 µM (active)
COCCCC/C(=N\OCCN)c1ccc(C(F)(F)F)cc1	inactive	inactive	inactive	inactive	inactive	inactive	inactive	inactive								

Compound	outcome [1]	outcome [2]	outcome [3]	outcome [4]	outcome [5]	outcome [6]	outcome [7]	outcome [8]	AC50 [2]	AC50 [4]	AC50 [6]	AC50 [8]	AC50 [1]	AC50 [3]	AC50 [5]	AC50 [7]
O=C1c2c(O)ccc([N+](=O)[O-])c2C(=O)c2c([N+](=O)[O-])ccc(O)c21									25.4 µM (active)	28.7 µM (active)	30.2 µM (active)	20.7 µM (active)	7.2 µM (active)	9.74 µM (active)	11.7 µM (active)	9.58 µM (active)
CCC(C)Nc1ccc(NC(C)CC)cc1 (stereo unspecified)		inactive				inactive		inactive		46.8 µM (active)			15.1 µM (active)	22.4 µM (active)	19.2 µM (active)	30.1 µM (active)
CC(=O)[C@@]1(O)CC[C@H]2[C@@H]3C=C(Cl)C4=CC(=O)CC[C@]4(C)[C@H]3CC[C@@]21C	inactive		inactive	inactive			inactive		37 µM (active)		37.9 µM (active)	37.8 µM (active)			23 µM (active)	
O=C(O)c1cc(=O)[nH]c(=O)[nH]1	inactive	inactive	inactive	inactive	inactive	inactive	inactive	inactive								
Cc1c(C(=O)NN2CCCCC2)nn(-c2ccc(Cl)cc2Cl)c1-c1ccc(Cl)cc1		inactive		inactive				inactive			37.8 µM (active)		28.3 µM (active)	23 µM (active)	21.4 µM (active)	23 µM (active)
C#C[C@]1(O)CC[C@H]2[C@@H]3[C@H](C)CC4=C(CCC(=O)C4)[C@H]3CC[C@@]21C	inactive	inactive	inactive	inactive	inactive	inactive	inactive	inactive								
CCCCC(CC)CN1CN(CC(CC)CCCC)CC(C)(N)C1 (stereo unspecified)	inactive	inactive	inactive	inactive	inactive	inactive	inactive	inactive								
O=C1c2cccc(O)c2C(=O)c2c(O)cccc21	inactive	inactive	inactive	inactive	inactive	inactive	inactive	inactive								
CN[C@H]1CC[C@@H](c2ccc(Cl)c(Cl)c2)c2ccccc21		inactive		inactive		inactive	inactive					36.8 µM (active)	33.6 µM (active)	42 µM (active)	34.6 µM (active)	
O=C(c1ccc(O)cc1)c1ccc(O)c(O)c1O	inactive	inactive	inactive	inactive	inactive	inactive	inactive	inactive								
Cc1cc(-c2ccc(N=Nc3cc(S(=O)(=O)O)c4ccccc4c3N)c(C)c2)ccc1N=Nc1cc(S(=O)(=O)O)c2ccccc2c1N	inactive		inactive		inactive	inactive	inactive	inactive	6.5 µM (active)	12.6 µM (active)						
COc1cc2[nH]c(=O)[nH]c(=O)c2cc1OC	inactive	inactive	inactive	inactive	inactive	inactive	inactive	inactive								
CC(=O)Oc1ccc(C2(c3ccc(OC(C)=O)cc3)C(=O)Nc3ccccc32)cc1							inactive		540 nM (active) and 368 nM (active)	641 nM (active) and 515 nM (active)	663 nM (active) and 407 nM (active)	555 nM (active) and 464 nM (active)	781 nM (active) and 543 nM (active)	633 nM (active) and 692 nM (active)	580 nM (active) and 459 nM (active)	
O=C(O)Cc1sc(-c2ccccc2)nc1-c1ccc(Cl)cc1	inactive	inactive	inactive	inactive	inactive	inactive	inactive	inactive								
CCOC(=O)COc1ccc2c(=O)cc(-c3ccccc3)oc2c1	inactive	inactive	inactive	inactive	inactive	inactive	inactive	inactive								
CCN(CC)c1ccc(C(=C2C=CC(=[N+](CC)CC)C=C2)c2ccccc2)cc1									4.15 µM (active)	6.97 µM (active)	9.22 µM (active)	11.1 µM (active)	1.81 µM (active)	2.75 µM (active)	1.94 µM (active)	2.93 µM (active)
CCN(CC)C(=O)/C(C#N)=C/c1cc(O)c(O)c([N+](=O)[O-])c1	inactive		inactive	inactive	inactive	inactive	inactive	inactive	33.7 µM (active)							
CC[C@H](C)COC(=O)/C=C/c1ccc(N=Cc2ccc(OC)cc2)cc1			inactive	inactive		inactive	inactive		87.2 µM (active)			84.4 µM (active)	43.5 µM (active)		46 µM (active)	
COc1nc(N)nc2c1ncn2[C@@H]1O[C@H](CO)[C@@H](O)[C@@H]1O	inactive	inactive	inactive	inactive	inactive	inactive	inactive	inactive								
CC(=O)c1cccc([N+](=O)[O-])c1	inactive	inactive	inactive	inactive	inactive	inactive	inactive	inactive								
COCC1=C(C(=O)OC(C)OC(=O)OC(C)C)N2C(=O)[C@@H](NC(=O)/C(=N\OC)c3csc(N)n3)[C@H]2SC1 (stereo partly specified)	inactive	inactive	inactive	inactive	inactive	inactive	inactive	inactive								
